“And” between values parts separate entries of the source, which are not always exact repeats. Equal entries are not always repeated. Screen size: about 5,500 compounds; about 2,000 (36%) were called active. Not shown: some 18% with an inconclusive outcome. Cut-off read from the data, not from the text of the source: active = normalized growth mostly below about 0.91 (no sharp cut-off); inconclusive = no clear call, values can overlap the other calls; inactive = mostly above about 0.92. The list shows a part of the results.
Assay: chemical genetic growth profiling, strain panel (AID 1159580);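 note: tested at 20 µM; growth read once vehicle control cultures reached saturation at 30 °C; 1 = growth at the plate median or of vehicle wells; lower values mean less growth of the strain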
Conditions: S. cerevisiae deletion strains, growth OD

Measured: normalized growth

C=C1C2CC[C@@]3(C)[C@H](c4ccoc4)OC(=O)C[C@]13O[C@H]1CC(=O)C(C)(C)[C@H](C(O)C(=O)OC)[C@@]21C (some centres undefined)
inactive: locus YAL021C, strain ccr4, stronger effect = lower value 1.06 | locus YAL026C, strain drs2, stronger effect = lower value 0.995 | locus YAL030W, strain snc1, stronger effect = lower value 0.995 | locus YBL061C, strain skt5, stronger effect = lower value 0.985 | locus YBR009C, strain hhf1, stronger effect = lower value 1.05 | locus YBR021W, strain FUR4, stronger effect = lower value 0.993 | locus YBR023C, strain chs3, stronger effect = lower value 1.01 | locus YBR171W, strain sec66, stronger effect = lower value 0.994 | locus YBR229C, strain ROT2, stronger effect = lower value 1 | locus YBR231C, strain swc5, stronger effect = lower value 0.993 | locus YBR279W, strain paf1, stronger effect = lower value 1 | locus YCL011C, strain gbp2, stronger effect = lower value 1.02 | locus YCL016C, strain dcc1, stronger effect = lower value 1.01 | locus YCL029C, strain bik1, stronger effect = lower value 1.01 | locus YCL061C, strain MRC1, stronger effect = lower value 1 | locus YCL069W, strain vba3, stronger effect = lower value 0.997 | locus YCR088W, strain abp1, stronger effect = lower value 0.999 | locus YDL005C, strain med2, stronger effect = lower value 0.989 | locus YDL035C, strain GPR1, stronger effect = lower value 1.01 | locus YDL040C, strain nat1, stronger effect = lower value 0.998 | locus YDL074C, strain BRE1, stronger effect = lower value 1.02 | locus YDL101C, strain DUN1, stronger effect = lower value 1.01 | locus YDL134C, strain PPH21, stronger effect = lower value 1.01 | locus YDL185W, strain tfp1, stronger effect = lower value 1.01 | locus YDL192W, strain arf1, stronger effect = lower value 1.01 | locus YDR001C, strain nth1, stronger effect = lower value 1.02 | locus YDR069C, strain doa4, stronger effect = lower value 0.99 | locus YDR101C, strain arx1, stronger effect = lower value 0.994 | locus YDR137W, strain rgp1, stronger effect = lower value 0.959 | locus YDR159W, strain sac3, stronger effect = lower value 0.995 | locus YDR162C, strain NBP2, stronger effect = lower value 1.02 | locus YDR195W, strain ref2 0.961 | locus YDR297W, strain sur2, stronger effect = lower value 1.02 | locus YDR318W, strain mcm21, stronger effect = lower value 1.01 | locus YDR334W, strain swr1, stronger effect = lower value 0.997 | locus YDR335W, strain msn5, stronger effect = lower value 1.01 | locus YDR388W, stronger effect = lower value 1.01 | locus YDR392W, strain spt3, stronger effect = lower value 0.958 | locus YDR502C, strain sam2, stronger effect = lower value 1.02 | locus YEL003W, strain gim4, stronger effect = lower value 1 | locus YEL037C, strain rad23, stronger effect = lower value 1 | locus YEL061C, strain CIN8 (second series), stronger effect = lower value 0.996 | locus YER015W, strain faa2, stronger effect = lower value 1 | locus YER016W, strain bim1, stronger effect = lower value 0.997 | locus YER110C, stronger effect = lower value 1.01 | locus YER111C, strain swi4, stronger effect = lower value 0.994 | locus YER155C, strain BEM2 (second series), stronger effect = lower value 0.983 | locus YER155C, strain BEM2, stronger effect = lower value 0.994 | locus YER167W, strain BCK2, stronger effect = lower value 1.01 | locus YFR010W, strain ubp6, stronger effect = lower value 0.976 | locus YGL078C, strain dbp3, stronger effect = lower value 1.02 | locus YGL086W, strain mad1, stronger effect = lower value 1.01 | locus YGL167C, strain pmr1, stronger effect = lower value 1 | locus YGL173C, strain kem1, stronger effect = lower value 1 | locus YGL227W, strain vid30, stronger effect = lower value 0.991 | locus YGL240W, strain doc1, stronger effect = lower value 0.989 | locus YGL248W, strain PDE1, stronger effect = lower value 1.01 | locus YGL253W, strain hxk2, stronger effect = lower value 0.99 | locus YGR078C, strain PAC10, stronger effect = lower value 1.01 | locus YGR135W, strain pre9, stronger effect = lower value 1.02 | locus YGR252W, strain gcn5, stronger effect = lower value 1.01 | locus YHR013C, strain ard1, stronger effect = lower value 1.01 | locus YHR027C, strain rpn1, stronger effect = lower value 0.991 | locus YHR030C, strain SLT2, stronger effect = lower value 0.963 | locus YHR079C, strain IRE1 (second series), stronger effect = lower value 1.01 | locus YHR079C, strain IRE1, stronger effect = lower value 0.98 | locus YHR094C, strain hxt1, stronger effect = lower value 1.02 | locus YHR129C, strain ARP1, stronger effect = lower value 1 | locus YHR142W, strain chs7, stronger effect = lower value 1.01 | locus YHR200W, strain rpn10, stronger effect = lower value 1.02 | locus YIL066C, strain RNR3, stronger effect = lower value 1.02 | locus YIL073C, strain SPO22, stronger effect = lower value 1.03 | locus YIL125W, strain kgd1, stronger effect = lower value 1 | locus YIR030C, strain dcg1, stronger effect = lower value 1.01 | locus YJL092W, strain hpr5, stronger effect = lower value 1 | locus YJL095W, strain BCK1 (second series), stronger effect = lower value 1.01 | locus YJL095W, strain BCK1, stronger effect = lower value 1.02 and 0.96 | locus YJL115W, strain asf1, stronger effect = lower value 0.995 | locus YJL129C, strain trk1, stronger effect = lower value 0.976 | locus YJL134W, strain LCB3, stronger effect = lower value 1.01 | locus YJL154C, strain vps35, stronger effect = lower value 0.995 | locus YJL164C, strain tpk1, stronger effect = lower value 1.03 | locus YJL166W, strain qcr8, stronger effect = lower value 1.02 | locus YJL168C, strain set2, stronger effect = lower value 1.01 | locus YJL187C, strain SWE1 (second series), stronger effect = lower value 1.01 | locus YJL187C, strain SWE1, stronger effect = lower value 1 | locus YJR043C, strain POL32, stronger effect = lower value 0.999 | locus YJR066W, strain TOR1, stronger effect = lower value 0.932 | locus YJR075W, strain HOC1, stronger effect = lower value 1.01 | locus YKL009W, strain mrt4, stronger effect = lower value 0.992 | locus YKL068W, stronger effect = lower value 1.01 | locus YKL085W, strain MDH1 (second series), stronger effect = lower value 1.01 | locus YKL085W, strain MDH1, stronger effect = lower value 1.01 | locus YKL160W, strain elf1, stronger effect = lower value 1.02 | locus YKL190W, strain CNB1, stronger effect = lower value 1 | locus YKR001C, strain vps1, stronger effect = lower value 1.01 | locus YKR026C, strain gcn3, stronger effect = lower value 0.994 | locus YKR091W, strain srl3, stronger effect = lower value 1 | locus YLL001W, strain dnm1, stronger effect = lower value 0.969 | locus YLL026W, stronger effect = lower value 1 | locus YLL041C, strain sdh2, stronger effect = lower value 1 | locus YLR027C, strain aat2, stronger effect = lower value 0.983 | locus YLR039C, strain RIC1, stronger effect = lower value 1.05 | locus YLR058C, strain SHM2, stronger effect = lower value 1.02 | locus YLR102C, strain apc9, stronger effect = lower value 1.01 | locus YLR113W, strain HOG1, stronger effect = lower value 1.01 | locus YLR221C, strain rsa3, stronger effect = lower value 0.976 | locus YLR258W, strain gsy2, stronger effect = lower value 1.01 | locus YLR262C, strain YPT6 (second series), stronger effect = lower value 1.01 | locus YLR262C, strain YPT6, stronger effect = lower value 1.02 | locus YLR268W, strain sec22, stronger effect = lower value 1 | locus YLR320W, strain mms22, stronger effect = lower value 0.982 | locus YLR342W, strain FKS1 (second series), stronger effect = lower value 0.996 | locus YLR342W, strain FKS1, stronger effect = lower value 0.99 | locus YLR357W, strain rsc2, stronger effect = lower value 0.975 | locus YLR370C, strain arc18, stronger effect = lower value 1.01 | locus YLR371W, strain rom2, stronger effect = lower value 1.02 | locus YLR384C, strain iki3, stronger effect = lower value 0.984 | locus YLR418C, strain cdc73, stronger effect = lower value 1.02 | locus YML016C, strain PPZ1, stronger effect = lower value 1.01 | locus YML032C, strain rad52, stronger effect = lower value 1.01 | locus YML120C, strain ndi1, stronger effect = lower value 1.01 | locus YML124C, strain tub3, stronger effect = lower value 1.01 | locus YMR058W, strain fet3, stronger effect = lower value 0.99 | locus YMR078C, strain ctf18, stronger effect = lower value 1.02 | locus YMR125W, strain sto1, stronger effect = lower value 0.983 | locus YMR129W, stronger effect = lower value 0.998 | locus YMR205C, strain PFK2, stronger effect = lower value 1.03 | locus YMR223W, strain ubp8, stronger effect = lower value 1.01 | locus YMR231W, strain pep5, stronger effect = lower value 0.998 | locus YMR307W, strain GAS1, stronger effect = lower value 1.01 | locus YNL067W, strain RPL9B, stronger effect = lower value 1.01 | locus YNL071W, strain lat1, stronger effect = lower value 1.02 | locus YNL128W, strain TEP1, stronger effect = lower value 1.01 | locus YNL153C, strain GIM3, stronger effect = lower value 1.01 | locus YNL183C, strain NPR1, stronger effect = lower value 0.945 | locus YNL209W, strain ssb2, stronger effect = lower value 1.01 | locus YNL233W, strain BNI4, stronger effect = lower value 1 | locus YNL248C, strain rpa49, stronger effect = lower value 0.959 | locus YNL250W, strain rad50, stronger effect = lower value 1 | locus YNL271C, strain bni1, stronger effect = lower value 1.01 | locus YNL298W, strain CLA4, stronger effect = lower value 1.01 | locus YNL307C, strain MCK1, stronger effect = lower value 1.02 | locus YNL322C, strain KRE1 (second series), stronger effect = lower value 1 | locus YNR049C, strain mso1, stronger effect = lower value 0.995 | locus YNR052C, strain pop2, stronger effect = lower value 1.01 | locus YOL006C, strain TOP1, stronger effect = lower value 1.03 | locus YOL012C, strain htz1 1.49 | locus YOL147C, strain pex11, stronger effect = lower value 1.01 | locus YOR001W, strain rrp6, stronger effect = lower value 0.953 | locus YOR061W, strain CKA2, stronger effect = lower value 1.01 | locus YOR069W, strain VPS5, stronger effect = lower value 1.01 | locus YOR070C, strain gyp1, stronger effect = lower value 0.99 | locus YOR080W, strain dia2, stronger effect = lower value 1 | locus YOR083W, strain WHI5, stronger effect = lower value 1.04 | locus YOR106W, strain vam3, stronger effect = lower value 1.02 | locus YOR136W, strain idh2, stronger effect = lower value 1.01 | locus YOR144C, strain elg1, stronger effect = lower value 1 | locus YOR184W, strain ser1, stronger effect = lower value 1.02 | locus YOR231W, strain MKK1, stronger effect = lower value 0.983 | locus YOR265W, strain rbl2, stronger effect = lower value 1.01 | locus YOR270C, strain vph1, stronger effect = lower value 0.995 | locus YOR290C, strain snf2, stronger effect = lower value 1.03 | locus YOR316C, strain cot1, stronger effect = lower value 1.01 | locus YPL051W, strain arl3, stronger effect = lower value 0.984 | locus YPL078C, strain atp4, stronger effect = lower value 1.02 | locus YPL106C, strain sse1, stronger effect = lower value 1.05 | locus YPL240C, strain hsp82, stronger effect = lower value 0.998 | locus YPL256C, strain CLN2, stronger effect = lower value 0.981 | locus YPR119W, strain clb2, stronger effect = lower value 1.01 | locus YPR141C, strain kar3, stronger effect = lower value 1 | locus YPR163C, strain tif3, stronger effect = lower value 1.01 | locus YPR167C, strain met16, stronger effect = lower value 1.01 | strain wtn01, stronger effect = lower value 1

Reference: PubChem BioAssay AID1159580 (chemical genetic matrix, 2015)
